p53null 32C tox: kills p53 null cells at the permissive temperature. 0.62% of 55,000 active. H1299-neo p53 null cells, ATP luminescence, 24 h, 32C. Potency, µM (highest dose often 46.1 µM), usual class: cytotoxic; further: nearly all actives have a fitted effect of over 55% in size
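Luminescent ATP readout gave cell viability of p53-null H1299-neo cells after a 24 h compound exposure at the permissive 32C. Titrations ran up to 46 uM, and AC50s were fitted with the standard Hill equation.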
p53null 39C kill: p53 null cell cytotoxicity, nonpermissive temperature. H1299 p53-null (neo) cells, 39C, ATPlite viability, 24 h. Potency, µM (series often up to 46.1 µM), most hits filed as cytotoxic. 0.97% of 55,000 active; further: nearly all actives have a fitted effect of over 50% in size
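Luminescent ATP signal reported cell survival after H1299 lines (neo, p53 null; or p53 A138V) received up to 46 uM compound and 24 hr incubation at 39C.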
GALC G270D up: raises human GALC G270D mutant activity in cells; P54803; 145M-Twi-hGALC-G270D cells (Twitcher mouse brain line with human GALC G270D), HMU-beta-Gal fluorescence, 48 h; Potency, µM (series often up to 57.5 µM), most hits filed as activators; 0.1% of 45,000 active; further: nearly all actives have a fitted effect of over 65% in size
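Mutant human GALC (G270D), stably expressed in a Twitcher mouse brain cell line lacking endogenous GALC, is measured in live-treated cells via 6-hexadecanoylamino-4-methylumbelliferyl-β-galactoside hydrolysis (0.1 mM final, pH 5.2) with fluorescent detection.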
NTMT1 inh: blocks human N-terminal methyltransferase 1 activity | Q9BV86 | NTMT1 MTase-Glo SAH luminescence, purified enzyme | Potency, µM (series often up to 114 µM), usual class: inhibitors | 2.5% of 59,000 active | AID 1645870; further: nearly all actives have a fitted effect of over 65% in size
Target sequence (Q9BV86 whole entry, looked up): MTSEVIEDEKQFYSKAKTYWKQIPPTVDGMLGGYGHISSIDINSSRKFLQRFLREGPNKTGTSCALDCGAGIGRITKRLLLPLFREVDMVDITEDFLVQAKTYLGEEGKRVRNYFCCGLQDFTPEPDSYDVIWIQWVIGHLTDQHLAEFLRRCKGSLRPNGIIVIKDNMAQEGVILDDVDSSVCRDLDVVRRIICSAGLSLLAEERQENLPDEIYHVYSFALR
FH mod: Identification of activators of human fumarate hydratase by quantitative high-throughput screening; FH coupled MDH/diaphorase resazurin fluorescence, 15 min; Fumarate hydratase, mitochondrial (Homo sapiens), P07954; 0.22% of 54,000 active; Potency, µM (titrated, usually from 79.9 µM), usual class: inhibitors; further: the screen sought activators but most active calls are inhibition curves; nearly all actives have a fitted effect of over 45% in size
Target sequence (P07954 whole entry, looked up): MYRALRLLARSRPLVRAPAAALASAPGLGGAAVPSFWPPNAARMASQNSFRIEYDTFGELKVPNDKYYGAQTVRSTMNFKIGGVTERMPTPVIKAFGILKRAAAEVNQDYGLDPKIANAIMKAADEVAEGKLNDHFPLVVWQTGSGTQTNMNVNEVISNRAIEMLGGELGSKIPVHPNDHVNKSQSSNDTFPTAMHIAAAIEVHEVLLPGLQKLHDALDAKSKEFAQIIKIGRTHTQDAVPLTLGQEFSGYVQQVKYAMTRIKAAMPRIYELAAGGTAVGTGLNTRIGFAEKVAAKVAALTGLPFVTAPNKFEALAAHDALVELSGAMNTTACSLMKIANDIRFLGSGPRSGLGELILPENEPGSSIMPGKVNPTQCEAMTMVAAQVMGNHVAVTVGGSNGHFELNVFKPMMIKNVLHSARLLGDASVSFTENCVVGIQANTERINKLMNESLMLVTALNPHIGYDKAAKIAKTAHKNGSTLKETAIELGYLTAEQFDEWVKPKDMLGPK
Large screens that a line does not name were inactive; ! = not active in a repeat; [ ] = another dose, or the depositor's remark. Only a selection was taken, and hits are over-represented in it overall. The call rests on the fitted dose curve; in most records, active means well fitted curve in the direction sought with a large enough effect; inconclusive means small, poorly fitted or top-dose-only effect, or another doubt; inactive means no such curve, though single readings can be large; an effect the other way counts as inactive or inconclusive.

Cc1cnc(-c2ccccc2C(C)C)nc1NCc1ccc(-c2ccnc(C(F)(F)F)c2)cc1	none (no result: p53null 32C tox, p53null 39C kill, GALC G270D up, FH mod)
Fc1ccc(C2=CC(c3ccc(F)cc3)n3c(nc4ccccc43)N2)cc1 (configuration not stated)	p53null 32C tox 13µM, p53null 39C kill 10µM
COc1ccc2cc1Oc1ccc(cc1)CC1c3cc(c(OC)cc3CCN1C)Oc1c(OC)c(OC)c(OC)c3c1C(C2)N(C)CC3 (configuration not stated)	NTMT1 inh 39.8µM (no result: p53null 32C tox, p53null 39C kill, GALC G270D up)
CCc1ccc(OCC(=O)Nc2ncn[nH]2)c(Br)c1	p53null 32C tox 2µM, p53null 39C kill 1.3µM
C=CCN1C=CC(=C/C=C(/C#N)C(=O)OCC)C=C1	p53null 32C tox 8.9µM, p53null 39C kill inconclusive (no result: GALC G270D up, NTMT1 inh, FH mod)
O=C(CSc1nnc(NC(=O)NC2CCCCC2)s1)Nc1ccccc1F	p53null 32C tox 10µM, p53null 39C kill inconclusive
COc1ccc(C2=CC(c3cc(Br)ccc3F)n3c(nc4ccccc43)N2)cc1 (configuration not stated)	p53null 32C tox 13µM, p53null 39C kill 11µM
Cc1ccc(N)cc1O	NTMT1 inh inconclusive, FH mod 20µM (no result: p53null 32C tox, p53null 39C kill)
COc1ccc(N2CCN(c3ncnc4c3cnn4C)CC2)cc1	NTMT1 inh inconclusive, FH mod inconclusive
Cc1ccc(S(=O)(=O)Nc2cccc(-c3ccc(N4CCCC4)nn3)c2)c(C)c1	none (no result: GALC G270D up, NTMT1 inh, FH mod)
O=C1OC2(c3ccccc31)c1cc(I)c(O)c(I)c1Oc1c2cc(I)c(O)c1I	NTMT1 inh 1µM, FH mod inconclusive (no result: p53null 32C tox, p53null 39C kill)
CS(=O)(=O)Nc1cccc(-c2cc(F)c(S(=O)(=O)N3CCN(S(=O)(=O)c4ccc5c(c4)OCCO5)CC3)cc2F)c1	NTMT1 inh 18µM (no result: p53null 32C tox, p53null 39C kill, GALC G270D up, FH mod)
COc1ccc(F)cc1S(=O)(=O)NCCc1csc(-c2ccc(Cl)cc2)n1	p53null 39C kill 20µM, FH mod inconclusive
CC1(C)CCC2(C(=O)O)C(O)CC3(C)C(=CCC4C5(C)CCC(OC6OC(CO)C(O)C(O)C6OC6OC(CO)C(O)C(O)C6OC6OCC(O)(CO)C6O)C(C)(C)C5CCC43C)C2C1 (configuration not stated)	none (no result: p53null 32C tox, p53null 39C kill, GALC G270D up)
COC(=O)C1(O)C(OC(C)=O)CCC2C3(CC(c4ccoc4)OC3=O)C(C)=CCC21C(=O)OC (configuration not stated)	none (no result: p53null 32C tox, p53null 39C kill, GALC G270D up)
Cc1ccc(-c2cc(C(=O)Nc3ccc(Cl)cc3)c3ccccc3n2)cc1C	none (no result: p53null 32C tox, p53null 39C kill, GALC G270D up, FH mod)
CC(C)(C)C1CCc2oc3ccc(NS(=O)(=O)c4ccc(C(=O)O)cc4)cc3c2C1 (configuration not stated)	p53null 39C kill inconclusive, NTMT1 inh 50.1µM, FH mod inconclusive
COc1ccc(CNC(=O)C(=O)Nc2ccccc2OC)cc1	none
O=C1CCCC2=C1C(c1cnccc1C(F)(F)F)N=C(Nc1nc3ccccc3o1)N2 (configuration not stated)	none (no result: p53null 32C tox, p53null 39C kill, GALC G270D up, FH mod)
S=c1nc[nH]c2nc[nH]c12	NTMT1 inh 25µM! (no result: p53null 32C tox, p53null 39C kill)
O=C(Cn1nc2c(cc1=O)CCCC2)NCc1ccccc1	NTMT1 inh 89µM
Cc1cnc(NC(=O)CSc2nnc(-c3ccccc3)o2)s1	p53null 32C tox inconclusive, p53null 39C kill 14µM (no result: GALC G270D up, NTMT1 inh, FH mod)
O=C(NCCc1nc2ccccc2[nH]1)C1CCCCC1	none (no result: p53null 32C tox, p53null 39C kill, GALC G270D up, FH mod)
CCOc1cccc(-c2nc3ccccc3c(=O)o2)c1	p53null 32C tox 13µM, p53null 39C kill inconclusive
CN(CCOc1ccc(C[C@H](Nc2ccccc2C(=O)c2ccccc2)C(=O)O)cc1)c1ccccn1	NTMT1 inh 79.4µM! (no result: p53null 32C tox, p53null 39C kill, GALC G270D up, FH mod)
Nc1c(C(=O)Nc2ccc(C(=O)O)cc2)sc2nc3c(cc12)CCCC3	p53null 32C tox inconclusive, p53null 39C kill inconclusive, NTMT1 inh 25µM
CC1(C(=O)O)CC[C@]2(C(=O)OC3OC(CO)C(O)C(O)C3O)CC[C@]3(C)C(=CCC4[C@@]5(C)CC[C@H](OC6OCC(O)C(O)C6OC6OC(CO)C(O)C(O)C6O)C(C)(C)C5CC[C@]43C)C2C1 (some centres not stated)	none (no result: p53null 32C tox, p53null 39C kill, GALC G270D up)
CCc1ccc(Nc2nc(N)nc(CSc3nc4ccccc4s3)n2)cc1	p53null 39C kill inconclusive, NTMT1 inh 89.1µM, FH mod inconclusive
N#Cc1ccc(-c2cnc3[nH]cc(NC(=O)c4cccnc4)c3c2)cc1	none (no result: p53null 32C tox, p53null 39C kill, GALC G270D up)
CC(=O)c1cccc(NC(=O)c2nc3ccccc3n(C)c2=O)c1	p53null 32C tox 2.82µM, p53null 39C kill 2.51µM, NTMT1 inh 25.1µM
CN(C(=O)c1cccc(Nc2ccc(-c3ccc4c(c3)OCCO4)nn2)c1)C1CCCCC1	p53null 32C tox 11.2µM, p53null 39C kill 12.6µM (no result: GALC G270D up, NTMT1 inh, FH mod)
Cc1cc(N2CCN(C)CC2)nc2ccc(NC(=O)Nc3ccc(Cl)cc3)cc12	none
FC(F)(F)c1ccc(-c2nc(-c3nnc4n3CCCCC4)c(C(F)(F)F)o2)cc1	none (no result: p53null 32C tox, p53null 39C kill, GALC G270D up, FH mod)
Cc1ccc(-n2ncc3c(N(C)Cc4ccccc4)ncnc32)cc1	p53null 32C tox 13µM
O=c1c2ccc(Cl)cc2nc2sc(Nc3ccc4c(c3)CCC4)nn12	none (no result: p53null 32C tox, p53null 39C kill, GALC G270D up, FH mod)
CCCCC(CC)CNC(=O)c1ccc(Cn2c(=O)[nH]c3cc(OC)c(OC)cc3c2=O)cc1 (configuration not stated)	p53null 39C kill 13µM
CCCNS(=O)(=O)Nc1ncnc(OCCOc2ncc(Br)cn2)c1-c1ccc(Br)cc1	NTMT1 inh 8.57µM! (no result: p53null 32C tox, p53null 39C kill, GALC G270D up)
COc1cccc(CNC(=O)Nc2nc(-c3ccncc3)cs2)c1	none (no result: p53null 32C tox, p53null 39C kill, GALC G270D up)
COc1ccc2cc1Oc1cc3c(cc1OC)CC[N+](C)(C)[C@H]3Cc1ccc(cc1)Oc1c(OC)c(OC)cc3c1[C@@H](C2)[N+](C)(C)CC3	NTMT1 inh 12.6µM (no result: p53null 32C tox, p53null 39C kill)
CCCCN1C(C(=O)c2ccccc2)=C(OC(=O)CC)c2ccccc2S1(=O)=O	p53null 32C tox 12.6µM, p53null 39C kill inconclusive
C/C=C/C[C@@H](C)C(=O)[C@H]1C(=O)N[C@@H](C(C)C)C(=O)N(C)CC(=O)N(C)[C@@H](CC(C)C)C(=O)N[C@@H](C(C)C)C(=O)N(C)[C@@H](CC(C)C)C(=O)N[C@@H](C)C(=O)N[C@H](C)C(=O)N(C)[C@@H](CC(C)C)C(=O)N(C)[C@@H](CC(C)C)C(=O)N(C)[C@@H](C(C)C)C(=O)N1C	none (no result: p53null 32C tox, p53null 39C kill, GALC G270D up, FH mod)
CCC(C)n1cc(C)c2c(C(=O)NCc3c(C)cc(C)[nH]c3=O)cc(-c3ccc(N4CCNCC4)nc3)cc21 (configuration not stated)	NTMT1 inh inconclusive (no result: p53null 32C tox, p53null 39C kill, GALC G270D up)
COc1cc(NC(=O)c2nc3ccccc3n(C)c2=O)cc(OC)c1OC	p53null 39C kill inconclusive
Cc1ccc(S(=O)(=O)Nc2cccnc2C(=O)Nc2nc(-c3ccccc3)cs2)cc1	none (no result: p53null 32C tox, p53null 39C kill, GALC G270D up, FH mod)
CCC[C@@H](NC(=O)[C@@H]1[C@H]2CCC[C@@H]2CN1C(=O)[C@@H](NC(=O)[C@@H](NC(=O)c1cnccn1)C1CCCCC1)C(C)(C)C)C(=O)C(=O)NC1CC1	none (no result: p53null 32C tox, p53null 39C kill, GALC G270D up)
COc1ccccc1NC(=O)CSc1nnc(NC(=O)NC2CCCCC2)s1	p53null 32C tox inconclusive, p53null 39C kill inconclusive
Cn1cccc1CN=C1NC2=C(C(=O)CCC2)C(c2[nH]ncc2Cl)N1 (configuration not stated)	none (no result: p53null 32C tox, p53null 39C kill, GALC G270D up, FH mod)
O=C(NCCCN1CCN(c2ccccc2F)CC1)c1cc2c(s1)-c1ccccc1OC2	p53null 39C kill 32µM
Cc1cc(=O)oc2cc(OCC(=O)Nc3ccc(O)c(C(=O)O)c3)ccc12	none
Nc1ncnc2c1ncn2[C@@H]1O[C@H](CO)C(O)[C@H]1O (some centres not stated)	none (no result: p53null 32C tox, p53null 39C kill, GALC G270D up, NTMT1 inh)
CC(=O)c1ccc(S(=O)(=O)Nc2cccc(-c3ccc(N4CCCCC4)nn3)c2)cc1	p53null 32C tox 10µM, p53null 39C kill 7.9µM (no result: GALC G270D up, NTMT1 inh, FH mod)
CC(=O)c1ccc(NC(=O)CSc2nnc(NC(=O)NC3CCCCC3)s2)cc1	p53null 32C tox 6.3µM, p53null 39C kill 7.9µM
